Assay results as given in PubChem BioAssay AID686979 (National Center for Advancing Translational Sciences (NCATS), 2013).
In all, about 420,000 compounds went through this assay and about 50,000 (12%) were called active. Not shown: some 26% with an inconclusive outcome. Only a selection was taken, and actives are over-represented in it overall. Values without a mark were called inactive. The call rests on the fitted dose curve; in most records, active means well fitted inhibition curve with a large enough effect; inconclusive means small, poorly fitted or top-dose-only effect; inactive means flat fitted curve, though single readings scatter.

Test: qHTS for Inhibitors of human tyrosyl-DNA phosphodiesterase 1 (TDP1): qHTS in cells in presence of CPT; further: nearly all actives have a fitted effect of over 55% in size
Settings: chicken DT40 Tdp1-/-;hTDP1 cells + 20 nM CPT, ATP luminescence, 48 h; series mostly up to 46.2 µM; activity change, negative = growth inhibition: at the top concentration
Outline: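 Cell growth measured by CellTiter-Glo luminescence after a minimum 48 h, 37 C compound exposure with 20 nM CPT in Tdp1-knockout DT40 cells stably expressing hTDP1, seeded 400/well; qHTS titration format.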
On the % scale 0 is the no-effect control and ±100 the full control effect; potency means the concentration at half of the fitted maximal effect.

SMILES | Potency | activity change, negative = growth inhibition
CCCOc1ccc(Cc2c(O)nc(N)[nH]c2=O)cc1C |  | -0.484%
O=C(NN1C(=O)C2C3C=CC(C3)C2C1=O)c1ccco1 (stereo not drawn) |  | 12.1%
Cc1ccc(/C=N/NC(=O)CN2CCN(Cc3ccccc3)CC2)s1 |  | 11.8%
O=c1[nH]c2cccnc2n(CCNc2ncc(C(F)(F)F)cc2Cl)c1=O |  | 5.87%
CC(c1ccccn1)N(CCN(C)C)C(=S)Nc1ccccc1F (stereo not drawn) |  | -0.383%
COc1ccc(C2CC(c3cccs3)=NN2C(=O)COC(=O)c2cc3ccccc3cc2O)cc1OC (stereo not drawn) |  | -18%
O=C(c1cc(=O)c2ccccc2o1)N1CCN(c2ccccc2)CC1 |  | 0.696%
Cc1cccc(C(=O)Nc2ccc(Oc3cnccn3)cc2)c1 |  | -11.8%
COc1ccc(NC(=O)N2CCCn3nc(C)cc32)cc1OC |  | 9.85%
COc1ccc(CNC(=O)C2CCN(S(=O)(=O)c3ccc(SC)cc3)CC2)cc1 |  | -19.3%
c1ccc(-c2cnc(CN3CCN(c4ccccc4)CC3)o2)cc1 |  | 0.628%
O=c1cc(CCl)nc2scc(-c3ccccc3)n12 | 14.6 µM (active) | 
O=C(O)c1ccccc1Cc1ccc(F)c2ccccc12 |  | 49.6%
CC(C(=O)NCCc1ccc(S(N)(=O)=O)cc1)N1C(=O)CC(C)(C)Sc2ccccc21 (stereo not drawn) |  | 19.7%
CCC(C(=O)N1CCN(S(=O)(=O)c2sc(C(=O)O)c(C)c2C(=O)O)CC1)c1ccccc1 (stereo not drawn) |  | -4.51%
Clc1ccc(CN2CCCCCC2)cc1Cl |  | -1.23%
CCCCNC(=O)OCCSCCS(=O)(=O)c1ccc(Cl)cc1 |  | 0.699%
FC(F)(F)C1CCCN(c2nsc3ccccc23)C1 (stereo not drawn) | 2.31 µM (active) | 
CCOc1ccccc1-c1nc(CN2CCC(C(=O)N3CCOCC3)CC2)c(C)o1 |  | 3.81%
c1ccc(CNc2ncnc3[nH]ncc23)cc1 | 20.6 µM (active) | 
O=C(CSc1ccc(-c2ccccc2)nn1)NCC1CCCO1 (stereo not drawn) |  | -6.35%
Cc1cc(C)cc(OCC(=O)Nc2ccc(N3CCOCC3)cc2N2CCOCC2)c1 | 20.6 µM (active) | 

SMILES | Potency | activity change, negative = growth inhibition
COc1ccc(NC(=O)CC2C(=O)NC3CCCCC3N2C(=O)c2ccc(F)cc2)cc1 (stereo not drawn) |  | 3.64%
Cc1cnc(NC(=O)CSc2nnc(C)s2)s1 |  | -12.2%
O=C1N(Cc2ccccc2)c2ccc(Cl)cc2C1(O)c1c[nH]c2ccccc12 (stereo not drawn) | 23.1 µM (active) | 
COc1cc(/C=C/C(=O)OCC(=O)NC2CC2)cc(OC)c1OC |  | 4.67%
Nc1nc(N)c(N=O)c(N)n1 |  | -0.158%
CC(C)(C)c1ccc(/C=C2\SC(=O)N=C2N)cc1 |  | -3.83%
CCOc1ccc(NC(=O)CN(C)C(=O)Cc2sc(C)nc2-c2ccc(F)cc2)cc1OCC |  | -19%
CSc1ccc(CCNC(=O)c2cnn(-c3ccccc3)c2-n2cccc2)cc1 | 18.4 µM (active) | 
COCCNC(=O)c1onc(CSc2cccc(C)c2)c1C(=O)O |  | -1.59%
O=C1CCC(=O)N1CCC(=O)N(C(=O)NC1CCCCC1)C1CCCCC1 |  | 3.74%
S=C(Nc1ccc(Br)cc1)NC1CCN(Cc2ccccc2)CC1 | 16.4 µM (active) | 
C=CCn1cc(Cl)cc(C(=O)Nc2ccccc2)c1=O |  | 17.1%
CN(C)CCCN(C(=O)c1ccc(S(=O)(=O)N2CCCCCC2)cc1)c1nc2ccc(Br)cc2s1 | 11.6 µM (active) | 
Cc1ccccc1-c1ccc2c(c1)O[C@@H](CN(C)Cc1ccc(C(=O)O)cc1)[C@@H](C)CN([C@H](C)CO)S2(=O)=O |  | 10.1%
CN(CC(=O)Nc1ccc(Cl)cc1)C(=O)CNC(=O)c1ccc2ccccc2c1 |  | 15.8%
CCOc1ccc(S(=O)(=O)N2CCC(C(=O)NCc3ccccn3)CC2)cc1Cl |  | 1.14%
CCCN(CCC)c1c([N+](=O)[O-])c(=O)oc2ccccc12 |  | 28.2%
Cc1ccc(CNC(=O)CSc2nnc3c(n2)[nH]c2ccc(F)cc23)cc1 |  | 9.5%
C=CCNCCCCOc1ccccc1 |  | -25.9%
NC(=O)C1CCN(C(=O)/C(=C/c2ccco2)NC(=O)c2ccccc2)CC1 |  | 14.3%
O=C1CC2(CCN(C(=O)COc3ccc(F)cc3)CC2)Oc2ccccc21 |  | -22.1%
O=C(Nc1cccc2c1CCCC2)c1ccc(F)cc1 |  | -20.1%

SMILES | Potency | activity change, negative = growth inhibition
COc1ccc(NC(=O)c2ccc(C#CC(C)(C)O)cc2)cc1 |  | -14%
Cc1ccc(-c2ccnc(-n3ncc(C(=O)N(C)Cc4cccc5ncccc45)c3C3CC3)n2)o1 |  | 10% [at 9.04 µM]
O=C(NCCC1CCCCN1S(=O)(=O)c1cccs1)C(=O)Nc1ccc(F)cc1F (stereo not drawn) | 2.91 µM (active) | 
Cc1ccc(SCc2c(C(=O)N/N=C/C3CC=CCC3)nnn2-c2nonc2N)cc1 (stereo not drawn) |  | -6.45%
COc1ccc(C)cc1S(=O)(=O)Nc1cccc(Cl)c1Cl |  | -10.9%
CC(C)c1nc2ccc(C(=O)O)cc2[nH]1 |  | 20.3%
CCN(CCN(C)C)C(=O)c1ccc2nc(C)c(N(C)C(=O)CCc3ccccc3)n2c1 |  | 13.7%
Cn1cc(CN2CCC(C(O)CCc3ccccc3)CC2)c(-c2ccccc2F)n1 (stereo not drawn) |  | 10.5%
COc1ccc2c(c1)C(=O)Nc1cc(Cl)ccc1N2 |  | 11.6%
Cc1ccc2nnn(Cc3cccc(C(C)(C)C)c3O)c2c1 | 20.6 µM (active) | 
CC(C)CC(CO)N1CCN(C(=O)c2ccc(Cl)cc2Cl)CCC1=O (stereo not drawn) |  | -15.8%
O=C(Nc1sc2c(c1-c1nc3ccccc3[nH]1)CCCC2)C1CC1 |  | -5.5%
Cc1ccccc1NC(=O)Cn1c(=O)n(CC2CCCO2)c(=O)c2ccccc21 (stereo not drawn) |  | -12.1%
COc1ccc(CCNC(=O)CCNS(=O)(=O)c2cc(Br)cnc2N)cc1OC |  | -14.4%
CC(=O)O[C@]1(C(C)=O)CC[C@H]2[C@@H]3C=C(C)C4=CC(=O)CC[C@]4(C)[C@H]3CC[C@@]21C | inactive | 
COc1cc(=O)n2c(c1C(=O)N(C)Cc1nonc1C)CCN(C(=O)c1ccc(C)cc1C)CC2 |  | 14.1%
Cc1ccc(CNC(=O)COC(=O)C2CCC2)cc1 |  | -1.47%
CC(=O)Nc1cccc(C(=O)OCC(=O)NCc2cc(C)c(O)c(C)c2)c1 |  | 3.43%
COc1ccc(S(=O)(=O)N2CCN(C(C)C(=O)Nc3ccc(C(C)C)cc3)CC2)cc1 (stereo not drawn) | 29.1 µM (active) | 
CCCCCc1ccc(-c2ccc(C(=O)O)cc2)nc1 |  | -17.7%
COc1ccc(F)c(CN2CCC3(CCC(CNC(=O)c4ccn(C)n4)O3)CC2)c1 (stereo not drawn) |  | 7.32%
CN1/C(=C\C(=O)c2cccnc2Cl)C(C)(C)c2ccccc21 | 20.6 µM (active) | 

SMILES | Potency | activity change, negative = growth inhibition
CCc1cccc(NC(=O)C2CCCN(S(=O)(=O)c3ccc4[nH]c(=O)ccc4c3)C2)c1 (stereo not drawn) |  | -6.93%
Brc1cc(Br)c(Oc2cc(Br)c(Br)cc2Br)cc1Br |  | 1.97%
O=C(CCCC(=O)N1CCN(c2cccc(Cl)c2)CC1)c1ccccc1 | 14.6 µM (active) | 
COc1cc(NS(=O)(=O)c2ccc(NC(=O)c3ccc(S(=O)(=O)N4CCCCC4)cc3)cc2)ncn1 |  | -1.79%
CC1CCc2sc(C(=O)NCC(c3ccco3)N3CCCCC3)cc2C1 (stereo not drawn) | 16.4 µM (active) | 
CCC(=O)c1ccc(OC(=O)/C=C/c2cc(OC)c(OC)c(OC)c2)cc1 |  | 2.38%
O=C(CSc1nc(O)c(Cc2ccccc2)c(=O)[nH]1)Nc1nc2c(s1)CCCC2 |  | -15.5%
Cc1ccn(-c2cccc(-n3ccc(C)n3)n2)n1 |  | -1.46%
COC(=O)c1ccc(NCc2cc(O)ccc2O)cc1 | 4.61 µM (active) | 
CCc1nc2c(OCCOc3ccccc3)cccn2c1N(C)C(=O)c1ccc(OC)cc1 | 29.1 µM (active) | 
OC(COc1ccc(F)cc1Cl)CN1CCc2ccccc2C1 (stereo not drawn) | 20.6 µM (active) | 
CC(=O)Nc1ccc(NC(=O)CSc2nnc(C3CC3)n2-c2ccccc2)cc1 |  | -16.4%
O=C(CNC(=O)c1cc(S(=O)(=O)N2CCOCC2)ccc1N1CCCC1)Nc1ccc(F)c(F)c1 |  | -27.5%
COc1ccc(OC)c(-n2c(=S)[nH]c3cc(C(=O)N4CCCCC4)ccc3c2=O)c1 |  | -5.5%
COCCN1C(=O)C(=O)/C(=C(/O)c2ccc(S(=O)(=O)N3CCCCC3)cc2)C1c1ccc(OC)c(OC)c1 (stereo not drawn) |  | 5.68%
COc1cc(NC(=O)c2cccs2)ccc1NC(=O)c1ccccc1Cl |  | -14.7%
CCCOc1ccc(C2c3c(oc4cc(C)c(C)cc4c3=O)C(=O)N2CCCN2CCOCC2)cc1 (stereo not drawn) |  | -5.72%
Nn1c(SCC(=O)Nc2nccs2)nnc1-c1ccco1 |  | 7.48%
Cc1noc(C)c1C(=O)NCCc1ccc(S(N)(=O)=O)cc1 |  | -7.27%
CCCCN(C)C(=O)c1ccc2c(c1)N(CC)C(=O)c1ccccc1S2(=O)=O |  | -26.8%
Nc1nc(SCc2cccc(Br)c2)n[nH]1 |  | -13.6%
NS(=O)(=O)c1ccc(NC(=S)NNC(=O)c2cccs2)cc1 |  | -1.2%

SMILES | Potency | activity change, negative = growth inhibition
Cc1coc2c1c(C)cc1oc(=O)c(CC(=O)NCC(=O)N[C@H](C(=O)O)C(C)C)c(C)c12 |  | -0.893%
CC(=O)Nc1ccc2nc(NC(=O)CS(=O)(=O)c3ccc(F)cc3)sc2c1 |  | -4.85%
O=C(Nc1cc(S(=O)(=O)N2CCOCC2)ccc1Cl)c1cc(=O)c2ccccc2o1 | 11.6 µM (active) | 
COc1ccc(NC2CCCN(C(=O)c3ccccc3-c3ncc[nH]3)C2)cc1 (stereo not drawn) |  | -17%
C=CCNC(=O)c1cc(-c2ccccc2O)on1 |  | -22.6%
CC1CC(C)CN(S(=O)(=O)c2ccc(C(=O)NN3CCOCC3)cc2)C1 (stereo not drawn) |  | -4.85%
CCOC(=O)C1=C(CC)Nc2ccccc2N=C1NC(=O)c1cccc(S(=O)(=O)N2CCCC2)c1 |  | -21.8%
CCOc1ccc(/C=C/C(=O)N(CC)CC(=O)NCc2cccs2)cc1OC |  | -17.8%
CNc1nc(-c2ccccc2)cc(-c2ccccc2)n1 |  | 2.21%
CCOC(=O)CSc1ncc(-c2cccc(Cl)c2)cn1 |  | -18.1%
Cc1ccc(NC(=O)CCC(=O)N/N=C/c2ccco2)c(C)c1 |  | 18.1%
Cc1ccc(C(CNC(=O)Nc2ccccc2)N2CCN(C)CC2)cc1 (stereo not drawn) |  | -7.62%
COCCNC(=O)C1CCCN(Cc2ccccc2Cl)CC1 (stereo not drawn) |  | -11%
O=C(c1ccc2c(c1)C(=O)N(c1ccc(Cl)cc1)C2=O)N1CCN(c2ccccn2)CC1 |  | -5.02%
COc1ccccc1C(=O)CSc1cccc[n+]1[O-] |  | 2.9%
Cc1cc(OCC(=O)Nc2c(C)n(C)n(-c3ccccc3)c2=O)ccc1[N+](=O)[O-] |  | -3.95%
O=[N+]([O-])c1ccc(C=NN=Cc2ccc([N+](=O)[O-])cc2)cc1 |  | -3.28%
O=C(O)c1cc(S(=O)(=O)Nc2ccc3cn[nH]c3c2)ccc1Br |  | -23%
Cc1cccc(NC(=S)N2CCC(O)CC2)c1C |  | 5.79%
O=C(O)C1CCC(CNS(=O)(=O)c2ccc(Br)cc2)CC1 (stereo not drawn) |  | 0.756%
